Compound activity (PubChem)
NCOA3 inh = human NCOA3 inhibition; HEK293 GAL4-SRC3 luciferase reporter, luminescence; inhibition, % at 3.6 µM; 360,000 tested, 0.17% active; AID 588352;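 active = inhibition above a per-campaign cutoff, the mean of all compounds plus 3 SD, cut at about 60% in these data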;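 note: 0% = DMSO-treated cells and 100% = gossypol-treated cells at 36 µM; higher means less SRC3-driven luciferase light from the GAL4 reporter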
NCOA2 inhibitor = inhibits human steroid receptor coactivator 2; Q15596; HEK293 GAL4-SRC2 luciferase reporter, luminescence; inhibition, % at 9 µM; 370,000 tested, 0.17% active;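 active = inhibition above the mean inhibition of all tested compounds plus 3 SD, set per campaign, cut at about 52% in these data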;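 note: 0% = DMSO treated cells and 100% = cells given Gossypol at 36 µM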
GalR3 antag = blocks the human galanin receptor 3; O60755; HEK293 GalR3-CNG cAMP membrane potential fluorescence; galR3 body fused to GalR1 C-terminus; inhibition, % at 3 µM; 360,000 tested, 0.44% active; AID 651719;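 active = inhibition above the screen-wide average plus 3 SD, cut at about 13% in these data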;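 note: forskolin and galanin both at EC90 stimulate the cells; cAMP rise reported by CNG channel membrane potential dye signal; 0% = forskolin plus galanin with DMSO and 100% = forskolin alone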
SRC1 inh = inhibits human SRC1 coactivator; 360,000 tested, 0.12% active; AID 588354; HEK293 GAL4-SRC1 luciferase reporter, luminescence; inhibition, % at 3.6 µM; Q15788;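 active = inhibition above the campaign mean plus 3 SD, with each screening campaign given its own cutoff, cut at about 60% in these data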;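 note: 0% = DMSO treated cells and 100% = gossypol at 36 µM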
COUP-TFII inh = inhibitors of human COUP-TFII (NR2F2) | 370,000 tested, 0.7% active | HEK293T NGFI-A luciferase reporter, luminescence | P24468 | inhibition, % at 8.6 µM | AID 686940;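 active = inhibition above a per-plate cutoff, mean inhibition of test wells between control levels plus 3 SD, cut at about 38% in these data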;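 note: cells cotransfected with COUP-TFII expression vector driving the NGFI-A reporter; 0% = median of COUP-TF2 test wells and 100% = reporter-only cells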
NR5A2 inv ag = NR5A2 inverse agonism in reporter assay; O00482; HEK293T StAR-luciferase reporter, LRH-1 transfected, 24 h; inhibition, % at 3.6 µM; 360,000 tested, 0.13% active;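 active = inhibition above the mean inhibition of all tested compounds plus 3 SD, cut at about 73% in these data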;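 note: 0% = DMSO wells and 100% = reporter-only cells lacking LRH-1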
Gal4-VP16 ctr = inhibits VP16 reporter, flagging COUP-TFII antagonist hits. shares compounds with COUP-TFII inh. HEK293 Gal4-VP16 luciferase reporter, luminescence. inhibition, % at 8.5 µM. 2,500 tested, 25% active; in the data active = inhibition above about 13%
COUP-TFII conf = COUP-TFII (NR2F2) inhibition, confirmation assay; 2,500 tested, 45% active; inhibition, % at 8.5 µM; shares compounds with COUP-TFII inh; AID 687008; HEK293 NGFI-A luciferase reporter, luminescence;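 active = mean inhibition over three repeats above a set limit taken from the earlier primary screen, cut at about 38% in these data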;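 note: 100% = cells given the luciferase reporter alone without the COUP-TF2 vector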
Starred values were filed as active, the others as inactive; / = no result given. Only some compounds are listed: those with a hit (about 1.1% of all), similar ones and a draw of the others.

SMILES	NCOA3 inh	NCOA2 inhibitor	GalR3 antag	SRC1 inh	COUP-TFII inh	NR5A2 inv ag	Gal4-VP16 ctr	COUP-TFII conf
Nc1nc2cc3c(cc2cc1C(=O)NCCc1c[nH]c2ccccc12)OCO3	/	14.4	4.0	/	65.8*	/	-1.9	52.1*
O=C(N[C@H](C(=O)N1CCC[C@H]1C(=O)NCCc1ccccc1Cl)C1CCCCC1)c1ccc(Cl)c(Cl)c1	/	-8.8	-7.6	/	12.9	/	/	/
COc1ccc(NS(=O)(=O)c2cccc(C(=O)N/N=C/c3cccs3)c2)cc1	1.7	-16.4	-3.5	-23.8	5.4	11.3	/	/
O=C1c2cccc(OCC(=O)N3CCCc4ccccc43)c2CCN1Cc1cccnc1	23.0	9.0	1.7	14.7	39.8*	7.0	7.1	20.4
Cc1cccc(C)c1NC(=O)c1csc(COCCO)n1	-2.7	1.0	-6.6	-71.8	-8.7	-2.5	/	/
COc1cc(/C=C2/CC/C(=C/c3ccc(O)c(OC)c3)C2=O)ccc1O	-5.0	5.7	1.4	-7.3	-18.9	-13.2	/	/
COC(=O)[C@H](CC(C)C)N(CCc1cn(Cc2ccc(C)cc2)nn1)S(=O)(=O)c1ccccc1Br	/	11.6	/	/	9.2	/	/	/
CC1CCN(S(=O)(=O)c2cc(C(=O)N3CCN(c4ccccc4)CC3)ccc2Br)CC1	-0.1	4.0	-6.1	8.5	47.0*	2.1	9.0	44.7*
CN(C)C1(CNC(=O)c2cccc(S(=O)(=O)Nc3ccc(Br)cc3)c2)CCCCC1	-0.8	-19.7	-5.1	-4.5	17.1	-11.9	/	/
CCCCN1CC(COc2ccc(OC)cc2)OCCS1(=O)=O (stereo not drawn)	/	-6.4	-5.6	/	-3.0	/	/	/
COC1=CC(C)C2CC3OC(O)CC4C(C)=C(OC)C(=O)C(C2(C)C1=O)C34C (stereo not drawn)	14.3	14.6	-5.8	0.2	17.3	1.8	/	/
Cc1cc(Cl)c(S(=O)(=O)N2CCN(c3ccccn3)CC2)cc1OCC(=O)NC1CCCCC1	11.5	34.1	6.5	11.7	42.9*	6.2	1.4	7.2
N#Cc1cccc(C(=O)C(=O)N2CCC(Cc3ccccc3)CC2)c1	/	-0.1	-6.6	/	8.6	13.6	/	/
COC(=O)C1=C(C)N(Cc2ccccc2C(F)(F)F)C(=NCc2ccc3c(c2)OCO3)NC1c1cccc(F)c1 (stereo not drawn)	/	-2.2	-10.1	/	-13.5	/	/	/
O=C(c1ccco1)N1CCCC(c2nc(-c3ccc(S(=O)(=O)NCc4ccccc4)cc3)no2)C1 (stereo not drawn)	7.7	20.8	-8.8	-6.9	51.1*	15.6	-3.8	20.8
CCCCCCCCN1C(=O)[C@@H](CC(=O)NCCc2ccccc2OC)C[C@@]2(C(=O)OC)C1=C[C@H](C1CCCC1)O[C@@H]2C	/	3.9	-5.1	/	-0.3	/	/	/
COc1ccc(C(=O)C2CCN(C(=S)NCCc3ccc(OC)c(OC)c3)CC2)cc1	21.4	-11.1	-2.5	10.6	44.0*	0.8	8.0	17.8
COC(=O)[C@@]12CCCCC3=C1N(CCC3)C(=O)[C@H]2CC(=O)N1CCN(C(=O)c2ccco2)CC1	/	2.1	/	/	0.9	/	/	/
COC(=O)[C@H]1C[C@@]2(C)c3ccccc3N(S(=O)(=O)c3ccccc3)[C@H]2N1	/	22.8	/	/	-7.4	/	/	/
C=C1CCC2C(C)(C)CCC[C@]2(C)[C@H]1CC1=C(O)C(=O)C(CO)=CC1=O (stereo partly drawn)	/	62.3*	/	/	54.8*	/	45.6*	61.6*
O=C(OC12CCCN(C1)/C(=C/c1ccncc1)C2)c1cccc(F)c1 (stereo not drawn)	/	10.5	/	/	25.4	/	/	/
Cc1ccc(C)c(C(=O)OCC(=O)Nc2cccc(S(=O)(=O)N3CCCCC3)c2)c1	2.1	10.6	-8.0	-1.7	43.3*	2.4	2.5	29.6
O=C(NS(=O)(=O)NC1CCCCC1)C1=C(N2CCCC2)COC1=O	-0.9	13.4	8.1	-7.1	5.2	-12.5	/	/
COc1cccc(NC(=O)Nc2nc3ncccn3c2-c2ccc(C)cc2)c1	/	-42.9	/	/	-32.0	/	/	/
Cc1csc(CNc2ncnc3ccc(-c4ccoc4)cc23)c1	53.0	32.3	-2.3	55.8	39.9*	18.3	7.9	31.5
SMILES	NCOA3 inh	NCOA2 inhibitor	GalR3 antag	SRC1 inh	COUP-TFII inh	NR5A2 inv ag	Gal4-VP16 ctr	COUP-TFII conf
O=C(Nc1ccc(S(=O)(=O)NCc2cccnc2)cc1)c1ccccc1Cl	22.5	16.2	12.5	14.7	40.2*	25.2	5.7	28.5
CC(=O)N[C@@H](C)c1nc2ccccc2n1CCCN1CCN(c2nc(-c3ccc(C)cc3)cs2)CC1	-7.9	20.0	-9.2	-2.1	62.2*	16.1	-10.8	48.1*
O=S1(=O)c2ccc(Br)cc2OC[C@H](Cc2ccccc2)N1Cc1cn(CCC2OCCO2)nn1	/	7.8	/	/	9.8	/	/	/
COCc1cc(N2CCN(C(=O)OC(C)(C)C)C[C@@H]2C)ccc1N1CCN(Cc2ccccc2)[C@@H](C)C1	/	-2.9	-6.9	/	37.5*	/	5.0	16.4
CCC(=O)N1CCN(c2ccc(NC(=O)COc3ccccc3Cl)cc2)CC1	6.9	30.5	-4.2	3.7	50.1*	7.8	6.3	29.2
Cc1cc2nc(C)n(CCCNC(=O)Nc3cccc4ccccc34)c2cc1C	15.2	10.2	-5.2	-6.5	37.7*	10.8	-1.9	18.5
O=C(c1cccs1)C1CCN(c2ncnc3sccc23)CC1	/	/	/	/	75.8*	/	11.9	68.5*
COC(=O)c1ccc(Oc2ccc(S(=O)(=O)N3CCCCC3)cc2N)cc1	9.4	3.2	-10.8	13.6	38.5*	17.5	-4.5	26.1
CCn1cc(/C=C/c2cc[n+](C)cc2)c2ccccc21	33.3	-31.3	-11.9	38.2	41.8*	41.8	9.2	20.4
CC(C)CCn1cnc2c(sc3nc4c(cc32)CSC(C)(C)C4)c1=O	-8.0	37.8	-2.5	3.5	55.2*	23.9	-56.7	23.8
COc1ccc(C)cc1Nc1n[n+](-c2ccccc2)c(-c2c(OC)ccc3ccccc23)s1	28.5	12.6	-3.1	-7.9	43.3*	3.1	2.5	28.4
COc1ccc(-n2c(SCC(=O)Nc3ccc(S(=O)(=O)Nc4nccs4)cc3)nnc2-c2cccs2)cc1	/	-5.6	/	/	4.2	/	/	/
CC1=C(CO)C(=O)OC([C@@H](C)C2CC[C@H]3C4C[C@H]5O[C@]56[C@@H](O)C=CC(=O)[C@]6(C)C4CC[C@]23C)C1 (stereo partly drawn)	19.8	68.4*	-6.5	14.1	43.7*	61.7	49.1*	41.0*
COc1ccc(C2C(C(=O)N3CCOCC3)CC(=O)N2c2ccc(OC)cc2)cc1 (stereo not drawn)	/	-2.1	/	/	-1.3	/	/	/
COc1ccc(C2C(C(=O)Nc3cc(OC)c(OC)c(OC)c3)CCC(=O)N2c2ccc(OC)cc2)cc1 (stereo not drawn)	/	1.6	/	/	14.3	/	/	/
COC(=O)c1cc2c(c3c4cc(F)ccc4n(S(=O)(=O)c4ccccc4)c13)C(=O)N(Cc1ccccc1)C2	/	-3.0	-6.5	/	8.4	/	/	/
CCCCC[n+]1cccc2c3ccccc3ccc21	56.6	-28.6	-2.4	51.3	64.2*	78.1*	16.1*	59.9*
CN(C(=O)[C@H]1O[C@@H](n2cnc(C(N)=O)n2)[C@H](O)[C@@H]1O)c1ccccc1	/	-3.6	-6.7	/	2.0	/	/	/
